tested on: DIPGX7 (H3.3 K27M diffuse intrinsic pontine glioma line); test: growth inhibition (% activity, log2 RLU normalised to DMSO / staurosporine); higher = more growth inhibition; details: 33 µM
Procedure, shortened: (§1)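 On Geltrex-coated 384-well plates, pHGG cell lines and H9-derived neural stem cells were grown with approved drugs pinned in at a single final concentration of about 33 μM, in triplicate, for 7 days at 37 °C, 5% CO2. Per-plate normalisation of log2-transformed CellTiter-Glo luminescence to % activity between solvent and positive control wells followed. Each growth-inhibition value is the median over the replicates.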

Row | Structure (SMILES) | growth inhibition
1 | Cc1nnc(C(=O)NC(C)(C)c2nc(C(=O)NCc3ccc(F)cc3)c(O)c(=O)n2C)o1 | 2.62%
2 | Cn1c(=O)c2[nH]cnc2n(C)c1=O | -0.294%
3 | CCCCCCCCCCCCCCCCCCCCCCO | -0.407%
4 | CC(C(=O)O)c1ccc(-c2ccccc2)c(F)c1 (configuration not stated) | 1.53%
5 | NC(N)=Nc1nc(CSCC/C(N)=N/S(N)(=O)=O)cs1 | -1.85%
6 | Nc1ccn(C[C@@H](CO)OCP(=O)(O)O)c(=O)n1 | 1.32%
7 | N[C@@H]1CN(c2c(F)cc3c(=O)c(C(=O)O)cn([C@@H]4C[C@@H]4F)c3c2Cl)CC12CC2 | 1.79%
8 | C=Cc1c(C)c2cc3nc(cc4[nH]c(cc5nc(cc1[nH]2)C(C)=C5CCC(=O)O)c(CCC(=O)OC)c4C)C1(C)C3=CC=C(C(=O)OC)C1C(=O)OC (configuration not stated) | 0.254%
9 | N=c1nc(N2CCCCC2)cc(N)n1O | 0.732%
10 | CC(=O)OCC(=O)[C@@]1(O)[C@H](C)C[C@H]2[C@@H]3CCC4=CC(=O)C=C[C@]4(C)[C@@]3(F)[C@@H](O)C[C@@]21C | 1.89%
11 | Cc1ccc2c(Cl)cc(Cl)c(O)c2n1 | 3.99%
12 | CCOC(=O)C1=C[C@@H](OC(CC)CC)[C@H](NC(C)=O)[C@@H](N)C1 | -0.6%
13 | O=c1cc[nH]c(=O)[nH]1 | 0.41%
14 | CC(C[N+](C)(C)C)OC(N)=O (configuration not stated) | -1.77%
15 | Cc1cccc(N(C)C(=S)Oc2ccc3ccccc3c2)c1 | -2.16%
16 | O=C1c2c(O)ccc(O)c2C(=O)c2c(NCCNCCO)ccc(NCCNCCO)c21 | 59.1%
17 | CCN1CCCC1CNC(=O)c1cc(S(N)(=O)=O)ccc1OC (configuration not stated) | 2.35%
18 | O=C1O[C@H]([C@@H](O)CO)C([O-])=C1O.[Na+] | -0.532%
19 | Cc1cc(C(C)(C)C)cc(C)c1CC1=NCCN1 | -1.4%
20 | Cc1ccc(-c2cc(C(F)(F)F)nn2-c2ccc(S(N)(=O)=O)cc2)cc1 | -0.904%
21 | CC[C@@H]([C@H](C)O)n1ncn(-c2ccc(N3CCN(c4ccc(OC[C@@H]5CO[C@@](Cn6cncn6)(c6ccc(F)cc6F)C5)cc4)CC3)cc2)c1=O | -0.181%
22 | O=C1CCc2ccc(OCCCCN3CCN(c4cccc(Cl)c4Cl)CC3)cc2N1 | 4.16%
23 | CC(C)(C#N)c1cc(Cn2cncn2)cc(C(C)(C)C#N)c1 | 0.764%

tested on: DIPGX9 (diffuse intrinsic pontine glioma line); test: as above; details: 33 µM
Procedure, shortened: as §1

Row | Structure (SMILES) | growth inhibition
24 | CCCNC(C)C(=O)Nc1ccccc1C (configuration not stated) | -0.603%
25 | NS(=O)(=O)c1cc2c(cc1Cl)NCNS2(=O)=O | 0.545%
26 | CCCNC(C)C(=O)Nc1c(C)csc1C(=O)OC (configuration not stated) | -0.444%
27 | C[C@@H](O)[C@H]1C(=O)N2C(C(=O)O)=C(S[C@@H]3CN[C@H](C(=O)N(C)C)C3)[C@H](C)[C@H]12 | -0.242%
28 | O=C(O)c1cc(/N=N/c2ccc(S(=O)(=O)Nc3ccccn3)cc2)ccc1O | 0.949%
29 | CN1C(CCl)Nc2cc(Cl)c(S(N)(=O)=O)cc2S1(=O)=O (configuration not stated) | 0.87%
30 | COc1ccc2cc1Oc1ccc(cc1)C[C@H]1c3c(cc4c(c3Oc3cc5c(cc3OC)CCN(C)[C@@H]5C2)OCO4)CCN1C | 1.36%
31 | CCN1CCN(C(=O)N[C@@H](C(=O)N[C@@H]2C(=O)N3[C@@H]2SC(C)(C)[C@@H]3C(=O)O)c2ccccc2)C(=O)C1=O | -1.09%
32 | COc1ccc(C2C(=O)c3ccccc3C2=O)cc1 | 0.658%
33 | [Na+].[Na+].[Na+].[O]=[V]([O-])([O-])[O-] | 0.306%
34 | Cc1noc(NS(=O)(=O)c2ccc(N)cc2)c1C | -0.0916%
35 | N#C[C@@H]1CCCN1C(=O)CNC12CC3CC(CC(O)(C3)C1)C2 | -1%
36 | Oc1ccc(OCc2ccccc2)cc1 | 2.61%
37 | CN(C)c1ccc(C(=C2C=CC(=[N+](C)C)C=C2)c2ccc(N(C)C)cc2)cc1 | 41.4%
38 | C[C@@H](O[C@H]1OCCN(Cc2n[nH]c(=O)[nH]2)[C@H]1c1ccc(F)cc1)c1cc(C(F)(F)F)cc(C(F)(F)F)c1 | 4.43%
39 | Cc1c(C(=O)NN2CCCCC2)nn(-c2ccc(Cl)cc2Cl)c1-c1ccc(Cl)cc1 | -0.743%
40 | Cc1nnc(C(=O)NC(C)(C)c2nc(C(=O)NCc3ccc(F)cc3)c(O)c(=O)n2C)o1 | 2.15%
41 | Cn1c(=O)c2[nH]cnc2n(C)c1=O | -0.0831%
42 | CCCCCCCCCCCCCCCCCCCCCCO | 0.0399%
43 | CC(C(=O)O)c1ccc(-c2ccccc2)c(F)c1 (configuration not stated) | 1.06%

Row | Structure (SMILES) | growth inhibition
44 | NC(N)=Nc1nc(CSCC/C(N)=N/S(N)(=O)=O)cs1 | -0.682%
45 | Nc1ccn(C[C@@H](CO)OCP(=O)(O)O)c(=O)n1 | 1.05%
46 | N[C@@H]1CN(c2c(F)cc3c(=O)c(C(=O)O)cn([C@@H]4C[C@@H]4F)c3c2Cl)CC12CC2 | 0.793%
47 | C=Cc1c(C)c2cc3nc(cc4[nH]c(cc5nc(cc1[nH]2)C(C)=C5CCC(=O)O)c(CCC(=O)OC)c4C)C1(C)C3=CC=C(C(=O)OC)C1C(=O)OC (configuration not stated) | -0.022%
48 | N=c1nc(N2CCCCC2)cc(N)n1O | -0.0641%
49 | CC(=O)OCC(=O)[C@@]1(O)[C@H](C)C[C@H]2[C@@H]3CCC4=CC(=O)C=C[C@]4(C)[C@@]3(F)[C@@H](O)C[C@@]21C | 6.29%
50 | Cc1ccc2c(Cl)cc(Cl)c(O)c2n1 | 8.04%
51 | CCOC(=O)C1=C[C@@H](OC(CC)CC)[C@H](NC(C)=O)[C@@H](N)C1 | -0.724%
52 | O=c1cc[nH]c(=O)[nH]1 | 1.11%
53 | CC(C[N+](C)(C)C)OC(N)=O (configuration not stated) | 0.0426%
54 | Cc1cccc(N(C)C(=S)Oc2ccc3ccccc3c2)c1 | -2.01%
55 | O=C1c2c(O)ccc(O)c2C(=O)c2c(NCCNCCO)ccc(NCCNCCO)c21 | 55.9%
56 | CCN1CCCC1CNC(=O)c1cc(S(N)(=O)=O)ccc1OC (configuration not stated) | 1.38%
57 | O=C1O[C@H]([C@@H](O)CO)C([O-])=C1O.[Na+] | -4%
58 | Cc1cc(C(C)(C)C)cc(C)c1CC1=NCCN1 | -2.83%
59 | Cc1ccc(-c2cc(C(F)(F)F)nn2-c2ccc(S(N)(=O)=O)cc2)cc1 | 0.265%
60 | CC[C@@H]([C@H](C)O)n1ncn(-c2ccc(N3CCN(c4ccc(OC[C@@H]5CO[C@@](Cn6cncn6)(c6ccc(F)cc6F)C5)cc4)CC3)cc2)c1=O | -2.09%
61 | O=C1CCc2ccc(OCCCCN3CCN(c4cccc(Cl)c4Cl)CC3)cc2N1 | 4.55%
62 | CC(C)(C#N)c1cc(Cn2cncn2)cc(C(C)(C)C#N)c1 | -0.00856%

Reference: the supplement of paper PMC8253809
